This passage reports Potency results from PubChem BioAssay (NCATS).

Records with an inconclusive call do not appear. Entries that show only a call come without a potency. Activity calls are given as the source filed them. Calls come from the whole dose curve; as a rule, active = well fitted cell-killing curve with a large enough effect; inconclusive = small, poorly fitted or top-dose-only effect, or effect the other way; inactive = no such curve, though single readings can be large or run the other way.
Potency is the fitted concentration of half-maximal effect.

The nature of one assay: Quantitative High-Throughput drug screen in 47 multiple myeloma cell lines against the NCATS MIPE library collection: OPM2_DSMZ cell viability assay (AID 1919872). Note: nearly all actives have a fitted effect of over 30% in size. The note with it: OPM2 myeloma viability, CellTiter-Glo ATP luminescence, 48 h; series mostly up to 45.8 µM. In outline:
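Luminescent ATP measurement with CellTiter-Glo gives viability, scaled between DMSO-only wells (100%) and media-only wells (0%). Cells, 500 per well, faced library compounds for 48 hours at 37C.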
In the case of `CCN(CC)C(=O)c1ccc(C2=CC3(CCNCC3)Oc3cccc(O)c32)cc1`, the Potency result was “inactive”.

On to `C[C@]12CC[C@H]3[C@@H](CCC4=CC(=O)CC[C@@]43C)[C@H]1CC[C@H]2O`, for which the Potency entry was “inactive”.

Take `CC(C)N(CCNC(=O)CN1CCCC1=O)C(C)C`: the Potency result was “inactive”.

Consider `CC(N[C@H]1C[C@H]1c1ccccc1)c1ccc2c(c1)OCCO2` (stereo partly drawn), for which the Potency result is “inactive”.

With `C[C@H]([C@H](O)CCC(C)(C)O)[C@H]1CC[C@@]2(O)C3=CC(=O)[C@@H]4C[C@@H](O)[C@@H](O)C[C@]4(C)[C@@H]3CC[C@]12C`, the Potency result was “inactive”.

Consider `C#C[C@]1(O)C=C[C@@H]2[C@@H]3CCC4=CC(=O)CC[C@@H]4[C@H]3CC[C@@]21CC`, for which the Potency entry is “inactive”.

Take `O=C(N[C@@H](COc1ccc2[nH]c(=O)[nH]c2c1)c1ccccc1)c1cccn(Cc2ccc(F)c(F)c2)c1=O`: the Potency entry was “inactive”.

Turning to `O=c1cccc2n1CC1CNC[C@H]2C1`, the Potency entry is “inactive”.

Turning to `CC(=Cc1csc(C)n1)[C@@H]1C[C@H]2O[C@]2(C)CCC[C@H](C)[C@@H](O)[C@@H](C)C(=O)C(C)(C)[C@@H](O)CC(=O)O1`, the Potency entry was “inactive”.

On to `C[C@]12CC[C@@H]3[C@@H](CCC4=CC(=O)CC[C@@H]43)[C@@H]1CC[C@@H]2OC(=O)CCc1ccccc1`, for which the Potency result is “inactive”.

For `CCC(=O)OC1CCC2C3CCC4=CC(=O)CC[C@@]4(C)C3CC[C@]12C` (stereo partly drawn), the Potency entry is “inactive”.

Take `C=C[C@@H]1CN2CCC1C[C@@H]2[C@@H](O)c1ccnc2ccccc12` (stereo partly drawn): the Potency is 20900 nM (active).

`CC(=CCCC1=CCC(C2=CC(=O)OC2O)OC1O)CCC1=C(C)CCCC1(C)C` (stereo not drawn): the Potency entry is “inactive”.

Consider `C[C@](O)(COc1ccc(C#N)cc1)C(=O)Nc1ccc(C#N)c(C(F)(F)F)c1`, for which the Potency entry was “inactive”.

With `CC(=Cc1csc(C)n1)[C@@H]1C[C@H]2O[C@@H]2CCC[C@H](C)[C@@H](O)[C@@H](C)C(=O)C(C)(C)[C@@H](O)CC(=O)O1`, the Potency entry was “inactive”.

As for `COC(=O)[C@@H](N)CCCN=C(N)N[N+](=O)[O-]`, the Potency entry was “inactive”.

In the case of `CC[C@@H](C(N)=O)N1CCCC1=O`, the Potency result is “inactive”.

Turning to `CCCC[N+]1(C)[C@H]2CC(OC(=O)[C@H](CO)c3ccccc3)C[C@H]1[C@H]1O[C@H]12` (stereo partly drawn), the Potency entry is “inactive”.

Consider `CCOC(=O)c1c(C(C#N)=CN)c2ccc(Cl)c(Cl)c2n1C`, for which the Potency entry is “inactive”.

Take `COc1cc([C@@H]2c3cc4c(cc3[C@@H](O)C3COC(=O)C32)OCO4)cc(OC)c1O` (stereo partly drawn): the Potency was 41.8 nM (active).

For the compound `O=C1C=CC[C@@H]2[C@H]3CCCN4CCC[C@@H](CN12)[C@@H]34`, the Potency entry was “inactive”.

Regarding `C[C@@]12OC(=O)[C@]1([C@@H](O)[C@@H]1C=CCCC1)NC(=O)[C@H]2CCCl`, the Potency is 37.2 nM (active).

Regarding `COc1ccc(CC2NCCc3cc(OC)c(OC)cc32)cc1OC` (stereo not drawn), the Potency result is “inactive”.

Turning to `c1ccc2c(CN3CCNCC3)cccc2c1`, the Potency entry is “inactive”.

In the case of `C[C@@H]1O[C@@H](O[C@@H]2C=C3CC[C@@H]4[C@@H](CC[C@]5(C)[C@H](c6ccc(=O)oc6)CC[C@@]45O)[C@@]3(C)CC2)[C@H](O)[C@H](O)[C@H]1O`, the Potency is 9.3 nM (active).

For `Cc1nc(-c2ccc(-c3ccc(C(=O)N4CCc5cc6c(cc54)C4(CCN(C)CC4)CO6)cc3)c(C)c2)no1`, the Potency entry is “inactive”.

As for `CC(C)(C)[C@]1(O)C[C@@H]2OC(=O)C[C@@]23C(=O)O[C@@H]2OC(=O)[C@H](O)C213` (stereo partly drawn), the Potency result is “inactive”.

Regarding `O=C(Oc1ccc([N+](=O)[O-])cc1)N1CCC(C(O)(c2ccc3c(c2)OCO3)c2ccc3c(c2)OCO3)CC1`, the Potency result is “inactive”.

With `C=C1C[C@H]2[C@H]3CCC(=O)[C@@]3(C)CC[C@@H]2[C@@]2(C)C=CC(=O)C=C12`, the Potency result is “inactive”.

With `C[C@]12CCC(=O)C(O)=C1CC[C@@H]1[C@H]3CCC(=O)[C@@]3(C)CC[C@@H]12`, the Potency entry was “inactive”.

Turning to `N=c1c2c(-c3ccccc3)c(-c3ccccc3)n(Cc3ccccc3)c2ncn1C1CCC(O)CC1` (stereo not drawn), the Potency is 5900 nM (active).

`O=C(NCC1CCOCC1)c1cnc(Nc2ccc(Cl)cc2Cl)nc1C(F)(F)F`: the Potency result is “inactive”.

A further assay can be described thus: Quantitative High-Throughput drug screen in 47 multiple myeloma cell lines against the NCATS MIPE library collection: KMS11_JCRBsus cell viability assay (AID 1919873). Note: nearly all actives have a fitted effect of over 50% in size. The note with it: KMS11 myeloma viability, CellTiter-Glo ATP luminescence, 48 h; series mostly up to 45.8 µM. In outline:
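Inhibition of viability over 48 h was scored by ATP content (CellTiter-Glo) in 500-cell wells. Zero and full viability were defined by media-only and DMSO-only wells.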
(Cellular ATP, detected with luciferase, serves as a proxy for viable cell number.)
In the case of `CCN(CC)C(=O)c1ccc(C2=CC3(CCNCC3)Oc3cccc(O)c32)cc1`, the Potency entry is “inactive”.

On to `COc1ccc2c(c1)CN(C)CC2c1ccc(Cl)c(Cl)c1` (stereo not drawn), for which the Potency was 14800 nM (active).

On to `CC(C)N(CCNC(=O)CN1CCCC1=O)C(C)C`, for which the Potency result was “inactive”.

`CC(N[C@H]1C[C@H]1c1ccccc1)c1ccc2c(c1)OCCO2` (stereo partly drawn): the Potency result is “inactive”.

Regarding `C[C@H]([C@H](O)CCC(C)(C)O)[C@H]1CC[C@@]2(O)C3=CC(=O)[C@@H]4C[C@@H](O)[C@@H](O)C[C@]4(C)[C@@H]3CC[C@]12C`, the Potency result is “inactive”.

As to `O=c1cccc2n1CC1CNC[C@H]2C1`, the Potency is 6620 nM (active).

On to `CC(=Cc1csc(C)n1)[C@@H]1C[C@H]2O[C@]2(C)CCC[C@H](C)[C@@H](O)[C@@H](C)C(=O)C(C)(C)[C@@H](O)CC(=O)O1`, for which the Potency entry is “inactive”.

In the case of `C[C@]12CC[C@@H]3[C@@H](CCC4=CC(=O)CC[C@@H]43)[C@@H]1CC[C@@H]2OC(=O)CCc1ccccc1`, the Potency entry was “inactive”.

In the case of `CCC(=O)OC1CCC2C3CCC4=CC(=O)CC[C@@]4(C)C3CC[C@]12C` (stereo partly drawn), the Potency entry is “inactive”.

With `C=C[C@@H]1CN2CCC1C[C@@H]2[C@@H](O)c1ccnc2ccccc12` (stereo partly drawn), the Potency is 20900 nM (active).

As to `CC(=Cc1csc(C)n1)[C@@H]1C[C@H]2O[C@@H]2CCC[C@H](C)[C@@H](O)[C@@H](C)C(=O)C(C)(C)[C@@H](O)CC(=O)O1`, the Potency entry is “inactive”.

`COC(=O)[C@@H](N)CCCN=C(N)N[N+](=O)[O-]`: the Potency result is “inactive”.

With `Cc1c(C(=O)Nc2cccc(C(F)(F)F)c2)cc(-c2ccccc2)n1CCCN1CCOCC1`, the Potency is 23500 nM (active).

As to `CC[C@@H](C(N)=O)N1CCCC1=O`, the Potency entry is “inactive”.

As to `COC1=CC(C)=C[C@@H](C)[C@@H](O)[C@@H](C)CC(C)=CC=C[C@H](OC)[C@H]([C@@H](C)[C@@H](O)[C@H](C)[C@@]2(O)C[C@@H](O)[C@H](C)[C@@H](C(C)C)O2)OC1=O`, the Potency was 1.9 nM (active).

Consider `COc1cc([C@@H]2c3cc4c(cc3[C@@H](O)C3COC(=O)C32)OCO4)cc(OC)c1O` (stereo partly drawn), for which the Potency was 9.3 nM (active).

`O=C1C=CC[C@@H]2[C@H]3CCCN4CCC[C@@H](CN12)[C@@H]34`: the Potency result was “inactive”.

In the case of `C[C@@]12OC(=O)[C@]1([C@@H](O)[C@@H]1C=CCCC1)NC(=O)[C@H]2CCCl`, the Potency was 6.6 nM (active).

For the compound `COc1ccc(CC2NCCc3cc(OC)c(OC)cc32)cc1OC` (stereo not drawn), the Potency entry was “inactive”.

With `c1ccc2c(CN3CCNCC3)cccc2c1`, the Potency result was “inactive”.

Turning to `C[C@@H]1O[C@@H](O[C@@H]2C=C3CC[C@@H]4[C@@H](CC[C@]5(C)[C@H](c6ccc(=O)oc6)CC[C@@]45O)[C@@]3(C)CC2)[C@H](O)[C@H](O)[C@H]1O`, the Potency is 52.6 nM (active).

On to `Cc1nc(-c2ccc(-c3ccc(C(=O)N4CCc5cc6c(cc54)C4(CCN(C)CC4)CO6)cc3)c(C)c2)no1`, for which the Potency result was “inactive”.

`CC(C)(C)[C@]1(O)C[C@@H]2OC(=O)C[C@@]23C(=O)O[C@@H]2OC(=O)[C@H](O)C213` (stereo partly drawn): the Potency entry is “inactive”.

With `O=C(Oc1ccc([N+](=O)[O-])cc1)N1CCC(C(O)(c2ccc3c(c2)OCO3)c2ccc3c(c2)OCO3)CC1`, the Potency entry is “inactive”.

For the compound `N=c1c2c(-c3ccccc3)c(-c3ccccc3)n(Cc3ccccc3)c2ncn1C1CCC(O)CC1` (stereo not drawn), the Potency is 2090 nM (active).

Take `O=C(NCC1CCOCC1)c1cnc(Nc2ccc(Cl)cc2Cl)nc1C(F)(F)F`: the Potency result was “inactive”.
